In assay [1] the target is Glucocorticoid receptor (Homo sapiens) (UniProt P04150). Briefly: ATG_GR_TRANS: Attagene TRANS-FACTORIAL HepG2 Assay for human Glucocorticoid Receptor (GR) (AID 2282978; active means hit-call score of the fitted dose curve at least 0.9, where 1 is the maximum;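 further: activators score as hits since higher reporter transcript over DMSO is fitted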). Conditions: HepG2 Attagene TRANS GR reporter, mRNA transcription. Put shortly:
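Readout is reporter transcript from a chimeric GR-Gal4 acting on GAL4-UAS in transfected human HepG2 liver cells after 24 h exposure, quantified by RT-PCR and capillary electrophoresis. Activation fitted upward against DMSO.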

For assay [2], the target named is Bile acid receptor (Homo sapiens) (UniProt Q96RI1). Description: ATG_FXR_TRANS: Attagene TRANS-FACTORIAL HepG2 Assay for Farnesoid X Receptor (FXR) (AID 2282979; active means hit-call score of the fitted dose curve at least 0.9, where 1 is the maximum;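 further: hits raise reporter mRNA above DMSO so AC50 marks FXR activation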). Conditions: HepG2 Attagene TRANS FXR-GAL4 reporter transcription. Put shortly:
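HepG2 cells transiently transfected with reporter constructs in which a chimeric FXR-GAL4 protein drives a GAL4-UAS reporter; 24 h compound exposure. Reporter mRNA measured by RT-PCR, FAM labelling, HpaI digestion and capillary electrophoresis; gain-of-signal versus DMSO.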

Assay [3] in a line: ATG_M_06_TRANS: Attagene TRANS-FACTORIAL HepG2 Assay for M06 Transcription Factor (Internal Marker) (AID 2282983; active means hit-call score of the fitted dose curve at least 0.9, where 1 is the maximum). The note with it: HepG2 Attagene TRANS M06 internal marker reporter. Put shortly:
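In this multiplexed HepG2 system, compounds are incubated 24 h with cells carrying GAL4-UAS reporter units. Reporter RNA is amplified and resolved by capillary electrophoresis, and induction is scored against DMSO.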

The nature of assay [4]: ATG_M_32_TRANS: Attagene TRANS-FACTORIAL HepG2 Assay for M32 Transcription Factor (Internal Marker) (AID 2282984; active means hit-call score of the fitted dose curve at least 0.9, where 1 is the maximum;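 further: transcript level of a background control reporter unit measured by RT-PCR and capillary electrophoresis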). The note with it: HepG2 Attagene TRANS M32 internal marker reporter. Put shortly: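 Internal background reporter in transfected HepG2: after 24 h chemical exposure, RNA reverse-transcribed, reporter cDNA amplified, fluorescently labelled and HpaI-cut, then sized by capillary electrophoresis. Gain of signal fitted against DMSO control.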

For assay [5], the target named is Nuclear receptor subfamily 4 group A member 2 (Homo sapiens) (UniProt P43354). Briefly: ATG_NURR1_TRANS: Attagene TRANS-FACTORIAL HepG2 Assay for human Nuclear Receptor Related Protein 1 (NURR1) (AID 2282985; active means hit-call score of the fitted dose curve at least 0.9, where 1 is the maximum). Conditions: HepG2 Attagene TRANS reporter, mRNA readout. Put shortly: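 Reporter transcript induction, measured by RT-PCR with fluorescent labelling, HpaI digestion and capillary electrophoresis, after 24 hr dosing of human HepG2 cells transiently expressing an exogenous NR-Gal4 fusion with GAL4-UAS-driven reporters; DMSO as baseline.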

The target of assay [6] is Transcriptional activator Myb (Homo sapiens) (UniProt P10242). Briefly: ATG_Myb_CIS: Attagene CIS-FACTORIAL HepG2 Assay for human Myeloblastosis (Myb) Proto-Oncogene Transcription Factor (AID 2282986). The note with it: HepG2 Attagene CIS-FACTORIAL Myb reporter transcription; actives raise or lower the signal. Put shortly: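 Reporter mRNA is quantified by RT-PCR and capillary electrophoresis 24 h after dosing HepG2 cells transfected with cis-regulated reporter units, which track endogenous transcription factor activity. Gain and loss of signal are fitted versus DMSO baseline.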

Assay [7] has as its target Nuclear respiratory factor 1 (Homo sapiens) (UniProt Q16656). Description: ATG_NRF1_CIS: Attagene CIS-FACTORIAL HepG2 Assay for human Nuclear Respiratory Factor 1 (NRF1) Orphan Gene (AID 2282987). The note with it: HepG2 NRF1 cis-element reporter, Attagene multiplex; actives raise or lower the signal. Put shortly:
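Endogenous NRF1-driven reporter transcription in transfected HepG2 cells after 24 h treatment. Readout: RT-PCR products, 6-FAM labelled and resolved by capillary electrophoresis; changes fitted both directions relative to DMSO.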

A short description of assay [8]: ATG_NFI_CIS: Attagene CIS-FACTORIAL HepG2 Assay for human Nuclear Factor I (NFI) (AID 2282989). The note with it: HepG2 cis-regulatory reporter, NFI response element transcription; actives raise or lower the signal. Put shortly: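 After transient transfection of HepG2 with cis-promoter reporter constructs and 24 h dosing, RNA is reverse-transcribed, amplified, 6-FAM end-labelled and HpaI-digested before capillary analysis. Bidirectional curve fitting against DMSO.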

For assay [9], the target named is Myc proto-oncogene protein (Homo sapiens) (UniProt P01106). Briefly: ATG_Myc_CIS: Attagene CIS-FACTORIAL HepG2 Assay for human Myelocytomatosis (Myc) Proto-Oncogene Transcription Factor (AID 2282990). Conditions: HepG2, Attagene cis-reporter transcription factor activity; actives raise or lower the signal. Put shortly: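 HepG2, transient MRTU transfection (cis promoters, endogenous TFs); 24 h dosing; TriZol RNA → oligo(dT) RT → PCR → 6-FAM primer extension → HpaI cut → CE. Bidirectional fit vs DMSO.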

A short description of assay [10]: ATG_NF_kB_CIS: Attagene CIS-FACTORIAL HepG2 Assay for human Nuclear Factor Kappa B (NF-kB) (AID 2282991). Conditions: HepG2 Attagene cis-factorial NF-kB reporter mRNA; actives raise or lower the signal. Put shortly: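 Readout is reporter transcript level, gain or loss versus DMSO, measured 24 h post-dose via RT-PCR, fluorescent labelling and capillary electrophoresis. Human HepG2 liver cells carried transiently transfected CIS reporter constructs reflecting endogenous factors.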

A short description of assay [11]: ATG_NRF2_ARE_CIS: Attagene CIS-FACTORIAL HepG2 Assay for human Nuclear Factor Erythroid 2 Related Factor 2 (NFR2) response to Antioxidant Response Elements (ARE) (AID 2282992). Conditions: HepG2 Attagene ARE/NRF2 reporter, transcription factor activity; actives raise or lower the signal. Put shortly: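 Using transiently transfected HepG2 cells exposed for 24 h, reporter mRNA levels were determined by RT-PCR with fluorescent primer extension and capillary electrophoresis, analysed for gain or loss of signal against DMSO.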

A short description of assay [12]: ATG_Oct_MLP_CIS: Attagene CIS-FACTORIAL HepG2 Assay for human Octamer-Binding Transcription Factor (Oct) (AID 2282993). Conditions: HepG2 Attagene cis-factorial Oct reporter, mRNA; actives raise or lower the signal. Put shortly:
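Cells of the HepG2 line express promoter-controlled reporter sequences whose mRNA levels, after 24 h treatment, are measured by RT-PCR and capillary electrophoresis. Increases and decreases are scored relative to DMSO.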

For assay [13], the target named is Cellular tumor antigen p53 (Homo sapiens) (UniProt P04637). Description: ATG_p53_CIS: Attagene CIS-FACTORIAL HepG2 Assay for human p53 Transcription Factor (AID 2282994). The note with it: HepG2 p53 cis-element reporter, Attagene mRNA; actives raise or lower the signal. Put shortly:
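In HepG2 cells, reporter transcription units under cis-regulatory promoters were transiently introduced. Following 24 h treatment, RNA was processed to labelled, digested cDNA fragments read by capillary electrophoresis; fitting was bidirectional versus DMSO.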

Assay [14] is described as follows: BSK_3C_TissueFactor: BioMAP Diversity Plus: 3C Assay for Tissue Factor Biomarker Activity (AID 2282997). The note with it: BioMAP 3C HUVEC, tissue factor biomarker readout; actives raise or lower the signal. Put shortly: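 Readout: Tissue Factor ELISA. Cells: human primary umbilical vein endothelium. Time: 24 h after dosing. Analysis: bidirectional fit, DMSO baseline.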

Assay [15] is described as follows: BSK_3C_uPAR: BioMAP Diversity Plus: 3C Assay for Urokinase-type plasminogen activator receptor (uPAR) Biomarker Activity (AID 2282998). The note with it: BioMAP 3C HUVEC, uPAR biomarker ELISA; actives raise or lower the signal. Put shortly: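 Endothelial primary cells of human umbilical vein origin received test chemical; 24 h later uPAR was assayed by ELISA. Fitting was bidirectional, DMSO as negative control.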
For orientation: In an ELISA, binding on a coated surface is turned into a signal by an enzyme label.

A short description of assay [16]: BSK_3C_VCAM1: BioMAP Diversity Plus: 3C Assay for Vascular cell adhesion molecule 1 (VCAM1) Biomarker Activity (AID 2282999). Conditions: BioMAP 3C HUVEC, VCAM1 ELISA, cytokine-stimulated; actives raise or lower the signal. Put shortly: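 Activity fitted in both directions relative to DMSO, with ELISA measurement of the surface marker on primary HUVEC (3C) at 24 h post-treatment; parallel SRB staining (0.1% SRB, TCA-fixed, 560 nm) flagged overt cytotoxicity.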

The target of assay [17] is Oxysterols receptor LXR-beta (Homo sapiens) (UniProt P55055). Description: ATG_LXRb_TRANS: Attagene TRANS-FACTORIAL HepG2 Assay for human Liver X Receptor beta (LXRb) (AID 2282981; active means hit-call score of the fitted dose curve at least 0.9, where 1 is the maximum). Conditions: HepG2 Attagene TRANS GAL4-LXRb reporter, mRNA. Put shortly:
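After 24 h chemical treatment of transfected HepG2 cells carrying exogenous NR-Gal4 chimeras, reporter mRNA was quantified by fluorescent RT-PCR and capillary electrophoresis; activity taken as increase over DMSO controls.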

For assay [18], the target named is Hepatocyte nuclear factor 4-alpha (Homo sapiens) (UniProt P41235). Briefly: ATG_HNF4a_TRANS: Attagene TRANS-FACTORIAL HepG2 Assay for human Hepatocyte Nuclear Factor 4 alpha (HNF4a) (AID 2282982; active means hit-call score of the fitted dose curve at least 0.9, where 1 is the maximum). The note with it: HepG2 HNF4a transactivation reporter, mRNA readout. Put shortly:
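Activity of an exogenous HNF4a–Gal4 fusion scored as induced GAL4-UAS reporter transcripts after 24 h chemical exposure of transfected human HepG2 cells. Read-out via RT-PCR with 6-FAM labelling and capillary electrophoresis; rise over DMSO baseline.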

Assay [19] can be described thus: BSK_4H_Eotaxin3: BioMAP Diversity Plus: 4H Assay for Eotaxin 3 Biomarker Activity (AID 2283000).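 Further: CCL26 protein level quantified by ELISA in parallel with SRB cytotoxicity check.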 The note with it: primary human endothelial cells (HUVEC); actives raise or lower the signal. Put shortly: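 HUVEC, 24 h post-dose, ELISA for Eotaxin-3/CCL26. Gain or loss of signal fitted bidirectionally vs DMSO baseline.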
For assay [20], the target named is Oxysterols receptor LXR-alpha (Homo sapiens) (UniProt Q13133). Description: ATG_LXRa_TRANS: Attagene TRANS-FACTORIAL HepG2 Assay for human Liver X Receptor alpha (LXRa) (AID 2282980; active means hit-call score of the fitted dose curve at least 0.9, where 1 is the maximum). The note with it: HepG2 Attagene TRANS reporter, LXRa transactivation. Put shortly: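 HepG2 cells were transiently transfected with multiplexed reporter units driven by chimeric LXRa–GAL4 fusion proteins, then dosed for 24 h. Reporter mRNA was quantified by RT-PCR, fluorescent labelling and capillary electrophoresis; gain of signal fitted against DMSO baseline.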

Inconclusive results are not listed. The source made the active and inactive calls. How the source made its calls, unless noted: active means hit-call score of the fitted dose curve at least 0.9, where 1 is the maximum; inactive means score below 0.9.

One may read the AC50 as the concentration at which the activity in the assay is half-maximal.

Myc proto-oncogene protein (Homo sapiens), sequence (P01106 whole entry, looked up): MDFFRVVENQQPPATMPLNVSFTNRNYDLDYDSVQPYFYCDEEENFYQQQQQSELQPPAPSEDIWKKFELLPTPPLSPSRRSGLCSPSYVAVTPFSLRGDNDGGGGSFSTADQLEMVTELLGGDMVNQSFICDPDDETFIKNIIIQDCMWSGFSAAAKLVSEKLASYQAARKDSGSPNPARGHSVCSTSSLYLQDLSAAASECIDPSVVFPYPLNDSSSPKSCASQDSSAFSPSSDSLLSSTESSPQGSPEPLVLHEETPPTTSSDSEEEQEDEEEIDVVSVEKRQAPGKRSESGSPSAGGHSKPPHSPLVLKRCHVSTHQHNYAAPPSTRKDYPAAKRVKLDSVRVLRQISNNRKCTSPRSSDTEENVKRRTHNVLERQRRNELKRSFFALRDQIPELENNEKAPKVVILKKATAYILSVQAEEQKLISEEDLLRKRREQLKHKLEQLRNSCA
Transcriptional activator Myb (Homo sapiens), sequence (P10242 whole entry, looked up): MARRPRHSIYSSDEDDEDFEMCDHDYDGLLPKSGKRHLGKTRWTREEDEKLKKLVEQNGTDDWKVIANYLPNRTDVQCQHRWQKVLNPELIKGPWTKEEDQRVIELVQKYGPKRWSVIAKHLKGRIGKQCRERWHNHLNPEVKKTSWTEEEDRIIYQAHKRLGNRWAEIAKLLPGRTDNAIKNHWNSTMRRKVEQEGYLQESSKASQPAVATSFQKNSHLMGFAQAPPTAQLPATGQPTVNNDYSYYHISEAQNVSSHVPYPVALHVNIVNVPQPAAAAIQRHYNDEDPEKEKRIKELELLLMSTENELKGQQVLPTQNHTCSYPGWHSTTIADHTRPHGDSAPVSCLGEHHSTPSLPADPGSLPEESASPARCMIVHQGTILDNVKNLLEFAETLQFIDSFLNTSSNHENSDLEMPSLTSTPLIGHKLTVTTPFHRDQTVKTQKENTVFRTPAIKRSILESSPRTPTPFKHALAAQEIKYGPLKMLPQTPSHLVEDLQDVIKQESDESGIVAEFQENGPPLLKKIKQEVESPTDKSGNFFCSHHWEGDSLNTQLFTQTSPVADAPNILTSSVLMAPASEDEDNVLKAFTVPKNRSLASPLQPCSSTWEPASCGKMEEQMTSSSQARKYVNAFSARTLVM
Nuclear receptor subfamily 4 group A member 2 (Homo sapiens), sequence (P43354 whole entry, looked up, the tested form may be a part): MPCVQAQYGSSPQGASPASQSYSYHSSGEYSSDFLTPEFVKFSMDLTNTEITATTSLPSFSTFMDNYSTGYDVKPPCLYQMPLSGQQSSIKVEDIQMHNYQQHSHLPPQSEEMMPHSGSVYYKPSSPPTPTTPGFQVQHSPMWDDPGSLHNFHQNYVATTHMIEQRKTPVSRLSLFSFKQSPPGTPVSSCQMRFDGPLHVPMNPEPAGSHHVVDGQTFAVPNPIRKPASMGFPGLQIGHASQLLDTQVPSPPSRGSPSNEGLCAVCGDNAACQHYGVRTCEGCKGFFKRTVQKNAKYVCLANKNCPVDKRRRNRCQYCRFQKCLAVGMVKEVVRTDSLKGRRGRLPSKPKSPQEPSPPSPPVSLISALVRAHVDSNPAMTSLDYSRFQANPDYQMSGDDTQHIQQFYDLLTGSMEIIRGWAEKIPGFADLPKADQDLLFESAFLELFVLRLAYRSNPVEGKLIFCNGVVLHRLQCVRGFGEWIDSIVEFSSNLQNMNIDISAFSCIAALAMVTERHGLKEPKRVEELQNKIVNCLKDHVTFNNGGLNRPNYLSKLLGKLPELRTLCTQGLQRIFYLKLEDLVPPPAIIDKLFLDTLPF
Glucocorticoid receptor (Homo sapiens), sequence (P04150 whole entry, looked up, the tested form may be a part): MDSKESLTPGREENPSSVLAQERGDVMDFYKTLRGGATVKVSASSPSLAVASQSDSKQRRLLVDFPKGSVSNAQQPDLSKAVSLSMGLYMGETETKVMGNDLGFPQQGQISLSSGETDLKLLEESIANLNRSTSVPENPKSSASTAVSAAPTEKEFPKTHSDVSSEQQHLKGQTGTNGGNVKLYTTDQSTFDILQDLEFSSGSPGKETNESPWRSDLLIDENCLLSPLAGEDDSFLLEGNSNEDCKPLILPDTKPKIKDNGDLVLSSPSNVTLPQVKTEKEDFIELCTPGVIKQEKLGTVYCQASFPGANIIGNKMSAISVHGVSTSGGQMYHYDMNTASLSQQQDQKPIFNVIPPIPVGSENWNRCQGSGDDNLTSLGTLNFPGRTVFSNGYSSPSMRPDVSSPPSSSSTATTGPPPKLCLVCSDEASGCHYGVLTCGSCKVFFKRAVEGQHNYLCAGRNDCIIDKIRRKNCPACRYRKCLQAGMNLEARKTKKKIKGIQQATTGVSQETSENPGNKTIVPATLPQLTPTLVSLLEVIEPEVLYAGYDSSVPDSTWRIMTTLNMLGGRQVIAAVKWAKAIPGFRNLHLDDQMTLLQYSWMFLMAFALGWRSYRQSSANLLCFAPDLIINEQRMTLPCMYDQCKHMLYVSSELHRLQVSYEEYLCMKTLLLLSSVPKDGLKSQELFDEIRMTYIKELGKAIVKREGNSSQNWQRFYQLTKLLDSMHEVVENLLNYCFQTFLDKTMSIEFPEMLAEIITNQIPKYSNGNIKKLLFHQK
Nuclear respiratory factor 1 (Homo sapiens), sequence (Q16656 whole entry, looked up): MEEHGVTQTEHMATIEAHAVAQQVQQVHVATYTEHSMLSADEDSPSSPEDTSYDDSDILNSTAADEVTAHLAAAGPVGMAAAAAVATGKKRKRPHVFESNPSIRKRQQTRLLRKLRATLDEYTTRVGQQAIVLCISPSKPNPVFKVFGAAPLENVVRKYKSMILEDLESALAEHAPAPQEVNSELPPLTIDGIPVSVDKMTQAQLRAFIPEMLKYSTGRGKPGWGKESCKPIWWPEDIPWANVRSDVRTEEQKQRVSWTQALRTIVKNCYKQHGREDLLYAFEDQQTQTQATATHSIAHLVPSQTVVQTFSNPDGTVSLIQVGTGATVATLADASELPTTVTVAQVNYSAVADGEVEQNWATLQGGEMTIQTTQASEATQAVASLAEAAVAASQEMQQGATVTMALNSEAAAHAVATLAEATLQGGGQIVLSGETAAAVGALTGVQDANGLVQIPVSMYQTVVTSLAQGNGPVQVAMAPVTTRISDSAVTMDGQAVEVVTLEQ
Cellular tumor antigen p53 (Homo sapiens), sequence (P04637 whole entry, looked up, the tested form may be a part): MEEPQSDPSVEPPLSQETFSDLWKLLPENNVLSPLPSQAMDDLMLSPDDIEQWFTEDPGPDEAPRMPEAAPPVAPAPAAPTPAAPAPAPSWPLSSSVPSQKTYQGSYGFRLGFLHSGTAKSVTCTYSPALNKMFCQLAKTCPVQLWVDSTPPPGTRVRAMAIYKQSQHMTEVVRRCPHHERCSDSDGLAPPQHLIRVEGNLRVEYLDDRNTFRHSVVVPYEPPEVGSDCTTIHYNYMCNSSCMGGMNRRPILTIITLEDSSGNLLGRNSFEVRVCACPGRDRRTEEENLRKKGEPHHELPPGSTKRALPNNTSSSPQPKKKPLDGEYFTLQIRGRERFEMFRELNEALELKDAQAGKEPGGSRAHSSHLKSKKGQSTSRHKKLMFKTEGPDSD
Oxysterols receptor LXR-alpha (Homo sapiens), sequence (Q13133 whole entry, looked up, the tested form may be a part): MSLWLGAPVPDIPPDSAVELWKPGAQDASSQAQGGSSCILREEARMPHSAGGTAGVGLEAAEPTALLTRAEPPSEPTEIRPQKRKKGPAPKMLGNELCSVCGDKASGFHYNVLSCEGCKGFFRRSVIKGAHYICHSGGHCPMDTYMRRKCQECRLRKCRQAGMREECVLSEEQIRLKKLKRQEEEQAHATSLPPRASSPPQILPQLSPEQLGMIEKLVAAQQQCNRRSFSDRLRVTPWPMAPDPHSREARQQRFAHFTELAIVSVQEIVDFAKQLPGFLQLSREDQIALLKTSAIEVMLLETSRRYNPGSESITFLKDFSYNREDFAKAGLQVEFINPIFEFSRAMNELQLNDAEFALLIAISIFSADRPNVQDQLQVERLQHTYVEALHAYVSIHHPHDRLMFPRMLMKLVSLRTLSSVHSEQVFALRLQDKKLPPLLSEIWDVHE
Hepatocyte nuclear factor 4-alpha (Homo sapiens), sequence (P41235 whole entry, looked up, the tested form may be a part): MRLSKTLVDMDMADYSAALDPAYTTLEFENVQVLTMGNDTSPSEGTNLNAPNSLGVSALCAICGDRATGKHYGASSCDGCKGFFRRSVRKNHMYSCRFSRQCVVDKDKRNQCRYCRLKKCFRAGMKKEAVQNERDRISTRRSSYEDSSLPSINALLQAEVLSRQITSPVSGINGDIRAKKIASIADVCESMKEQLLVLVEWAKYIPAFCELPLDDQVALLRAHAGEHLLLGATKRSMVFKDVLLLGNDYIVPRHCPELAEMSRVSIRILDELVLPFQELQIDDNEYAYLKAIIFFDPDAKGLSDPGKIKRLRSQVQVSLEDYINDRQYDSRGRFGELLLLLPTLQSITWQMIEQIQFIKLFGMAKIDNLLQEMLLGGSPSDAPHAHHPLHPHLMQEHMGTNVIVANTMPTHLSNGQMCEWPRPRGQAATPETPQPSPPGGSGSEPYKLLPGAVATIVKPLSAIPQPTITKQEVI
Bile acid receptor (Homo sapiens), sequence (Q96RI1 whole entry, looked up, the tested form may be a part): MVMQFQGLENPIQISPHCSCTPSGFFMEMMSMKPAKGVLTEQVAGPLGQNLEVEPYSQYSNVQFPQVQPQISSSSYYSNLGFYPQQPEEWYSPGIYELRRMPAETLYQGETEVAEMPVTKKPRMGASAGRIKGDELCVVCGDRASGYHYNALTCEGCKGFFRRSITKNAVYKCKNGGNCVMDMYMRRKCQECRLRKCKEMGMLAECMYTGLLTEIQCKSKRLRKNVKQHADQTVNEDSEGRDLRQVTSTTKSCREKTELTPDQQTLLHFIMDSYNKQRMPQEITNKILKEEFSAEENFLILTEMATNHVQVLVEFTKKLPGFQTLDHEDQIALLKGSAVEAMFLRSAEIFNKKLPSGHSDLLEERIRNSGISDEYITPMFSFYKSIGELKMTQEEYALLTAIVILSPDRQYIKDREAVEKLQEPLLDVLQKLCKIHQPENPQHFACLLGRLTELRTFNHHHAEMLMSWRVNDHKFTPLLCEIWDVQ

Take `N#Cc1cc([N+](=O)[O-])ccc1N`: the outcome in assay [1], in assay [2], in assay [3], in assay [4], in [5] and in assay [6] was inactive. Moreover, the outcome in [7], in assay [8], in [9], in [10], in assay [12] and in assay [13] was inactive. The outcome in assay [15] and in assay [16] was inactive. The AC50 was 27.2 µM (active) in assay [11] and 0.706 µM (active) in [14].
Turning to `CC(Cl)(Cl)C(=O)O`, the call in assay [1], in assay [3], in assay [4], in [5], in assay [6] and in assay [7] was inactive. Further, the result in assay [8], in assay [9], in assay [11], in [12], in assay [15] and in assay [16] was inactive.
For the molecule `Nc1cc2c3c(c1)C(c1ccccc1)=N[C@@H](NC(=O)c1cccnc1)C(=O)N3CC2`, the result in [1], in [17], in assay [18], in assay [3], in [4] and in assay [5] was inactive. Also, the outcome in assay [6], in assay [7], in [8], in [9], in assay [10] and in [11] was inactive. Also, the result in assay [15], in [16] and in assay [19] was inactive. In addition, the AC50 in [12] is 52.9 µM (active).
With `CCCCOCCOP(=O)(OCCOCCCC)OCCOCCCC`, the molecule was called inactive in assay [1], in assay [20], in [18], in assay [3], in [4] and in assay [5]. The result in [6], in [7], in [8], in [9], in assay [10] and in [11] was inactive. Further, the result in assay [12], in assay [13], in [14], in assay [15], in assay [16] and in assay [19] was inactive.

Source of the values: PubChem BioAssay (EPA / NIEHS).
